This note sets out measurements from PubChem BioAssay AID651640 (Broad Institute, 2012).

Where “and” joins values, the source holds several entries; their conditions need not be identical. Identical values can stand only once. The whole screen tested about 350,000 compounds, of which about 6,000 (1.7%) were called active. Another 5% or so got no clear call; they are omitted. Rule as the data show it: active = CPE inhibition above about 20% (passing the limit was not always enough); inconclusive = no clear call, values can overlap the other calls; tested in BHK-21 cells. Shown is part of a subset that was picked to be rich in actives. Some compounds were tested as several samples or in several runs, with calls that do not always agree.

The nature of the test: inhibitors of DENV2 cytopathic effect, primary screen, cell-based, plate reader, single concentration (AID 651640).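 Also: 0% = median of neutral control wells and 100% = median of positive control wells.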 The following applies: DENV2-infected cells, cytopathic effect rescue, at 9.99 µM, stronger effect = higher value. (In general: Damage to the host cells serves as the signal in cytopathic effect assays.)
Regarding `COc1ccc(-c2cc(NC=O)c3ncc(-c4cccc(C(=O)N(C)C)c4)n3c2)c(OC)c1`, the CPE inhibition is -8.87% (inactive). In the case of `Cn1cnc(CCNC(=O)C[C@H]2CC[C@H]3[C@@H](COC[C@H](O)CN3C(=O)C3CCCC3)O2)c1` it was -0.992% (inactive); in that of `O=C(Cc1ccncc1)Nc1ccc2c(c1)[C@@H]1C[C@H](CC(=O)N3CCCCC3)O[C@H](CO)[C@@H]1O2`, -1.67% (inactive); in that of `COCC(=O)N(C)C[C@@H]1Oc2cc(C#Cc3cccnc3)ccc2S(=O)(=O)N([C@H](C)CO)C[C@H]1C`, 0.786% (inactive).

Take `CO[C@@H]1CN(C)C(=O)c2cc(NC(C)=O)ccc2OC[C@@H](C)N(C(=O)NC2CCCCC2)C[C@H]1C`: the CPE inhibition was -11% (inactive). The result for `C[C@@H]1CN([C@@H](C)CO)C(=O)Cc2cc(NC(=O)CCCCCC(=O)Nc3ccccc3N)ccc2O[C@H]1CN(C)C(=O)Nc1ccc(C(F)(F)F)cc1` reads 0.365% (inactive). In the case of `O=C1O[C@@H](c2ccccc2)[C@@H](c2ccccc2)N2[C@@H](c3ccccc3OCCO)[C@]3(C(=O)Nc4ccccc43)[C@@H](C(=O)N3CCCCCCC3)[C@H]12` it was 0.314% (inactive); in that of `CCCC#Cc1ccc([C@H]2[C@@H](CO)N(C(=O)C3CC3)[C@H]2C#N)cc1`, 39.4% (active); in that of `CC(C)(C)[C@H]1C=C(C(=O)NCc2ccccc2)O[C@@H](OCc2ccc(CO)cc2)C1`, 51.1% (active) and -3.51% (inactive). In the case of `Cc1ccc([C@H]2N[C@]3(CCCN(Cc4ccccc4)C3=O)[C@H]3C(=O)N(Cc4ccccc4)C(=O)[C@@H]23)cc1` it was 12.7% (inactive); in that of `O=C(NCc1ccccc1)C1=C[C@@H](C2CCCCC2)C[C@@H](OCc2ccc(CO)cc2)O1`, -6.36% (inactive) and 1.63% (inactive); in that of `N#Cc1cccc(-c2ccc([C@H]3[C@@H](CO)N[C@@H]3CNC(=O)C3CCC3)cc2)c1`, -1.99% (inactive). Regarding `COc1ccc(S(=O)(=O)N(C)C[C@H]2OCCCC[C@H](C)Oc3ccc(NS(=O)(=O)c4c(C)noc4C)cc3C(=O)N([C@@H](C)CO)C[C@@H]2C)cc1`, the CPE inhibition is -3.17% (inactive). In the case of `O=C(Nc1ccccc1)N[C@@H]1CC[C@H](CCn2cc(C3(O)CCCC3)nn2)O[C@@H]1CO` it was -11.6% (inactive); in that of `COc1ccc(C(=O)N2C[C@@H]3[C@H](c4ccccc42)[C@H](CO)N3Cc2ccc3c(c2)OCO3)cc1`, -6.95% (inactive). The result for `Cc1ccccc1NC(=O)Cc1nc(COC(=O)C(C)(C)Oc2ccc(Cl)cc2)cs1` reads 45.3% (active); that for `CCNC(=O)C[C@@H]1CC[C@@H]2[C@H](COc3ccc(NC(=O)Nc4cccc(C)c4)cc3C(=O)N2C)O1`, -13.2% (inactive). In the case of `COc1ccc2sc(-c3ccccc3OC)c(-c3ccc(OCCN4CCCC4)cc3)c2c1` it was -8.2% (inactive); in that of `C[C@H](CO)N1C[C@H](C)[C@H](CN(C)Cc2ccc(C(F)(F)F)cc2)Oc2ccc(NC(=O)CCCCCC(=O)Nc3ccccc3N)cc2CC1=O`, 30.6% (active). For `COc1ccc(S(=O)(=O)N[C@H]2C=C[C@@H](CC(=O)O)O[C@@H]2CO)cc1`, the CPE inhibition was -1.75% (inactive). As for `CCCN1C[C@@H](C)[C@@H](OC)CN(C)C(=O)c2ccc(NS(C)(=O)=O)cc2OC[C@@H]1C`, the CPE inhibition was -1.47% (inactive). For `C[C@@H]1CCCCO[C@H](CN(C)S(=O)(=O)c2cccs2)[C@H](C)CN([C@@H](C)CO)C(=O)c2cc(NS(=O)(=O)c3cccs3)ccc2O1`, the CPE inhibition was -8.04% (inactive). In the case of `COc1cccc(S(=O)(=O)N[C@H]2C=C[C@@H](CC(=O)NCc3ccc(F)cc3)O[C@@H]2CO)c1` it was 3.36% (inactive). In the case of `O=C(C[C@@H]1C[C@@H]2c3cc(NC(=O)NC4CCCC4)ccc3O[C@@H]2[C@@H](CO)O1)NCc1ccccc1` it was -0.285% (inactive); in that of `O=C(C1CCCC1)N1CC2(C1)[C@H](c1ccccc1)[C@H](CO)N2CCC(F)(F)F`, -9.33% (inactive); in that of `CC(C)CC#Cc1ccc2c(c1)O[C@H](CN(C)C(=O)Cc1cccnc1)[C@H](C)CN([C@@H](C)CO)S2(=O)=O`, -0.534% (inactive). The result for `C/C=C\C=C\C(=O)N1CC2(CC(c3cccc(NC(=O)/C(C)=C\C)c3)=NO2)C[C@H]1C(N)=O` (some centres undefined) reads 11.7% (inactive). With `Cc1cc(C(=O)OCC(=O)N2c3ccccc3NC(=O)C2(C)C)c(C)n1-c1ccccc1`, the CPE inhibition was -1.8% (inactive). As to `COc1ccc(CN(C)C[C@@H]2Oc3ccc(NC(=O)Nc4ccc(F)cc4)cc3CC(=O)N([C@@H](C)CO)C[C@H]2C)cc1`, the CPE inhibition was 2.99% (inactive). As for `O=C(C[C@H]1CC[C@H]2[C@@H](COC[C@@H](O)CN2Cc2ccccc2)O1)N[C@@H]1CCN(Cc2ccccc2)C1`, the CPE inhibition was 17.9% (inactive).

As for `COc1ccc(-c2csc3ncnc(N4CCN(S(=O)(=O)c5cccc(F)c5)CC4)c23)cc1`, the CPE inhibition is 5.97% (inactive). For the molecule `Cc1noc(C)c1NC(=O)N(C)C[C@H]1Oc2ccc(NS(=O)(=O)c3ccc(Cl)cc3)cc2CC(=O)N([C@H](C)CO)C[C@@H]1C`, the CPE inhibition was -8.56% (inactive). In the case of `CCC(=O)Nc1ccc2c(c1)OC[C@H](C)N(C(=O)c1ccccc1F)C[C@@H](C)[C@H](OC)CN(C)C2=O` it was -6.62% (inactive); in that of `CN(C)CC#Cc1ccc([C@H]2[C@H]3CN(C(=O)c4cccc(F)c4)CC(=O)N3[C@H]2CO)cc1`, 0.131% (inactive). In the case of `CCc1cnc(N2[C@H](C#N)[C@H](c3ccc(C4=CCCC4)cc3)[C@@H]2CO)s1` it was 42.6% (active); in that of `COc1ccc(/C(C)=N/NC(=O)CCC(=O)Nc2ccc(Cl)cc2Cl)c(OC)c1`, -1.9% (inactive). Regarding `C[C@@H]1CN([C@@H](C)CO)S(=O)(=O)c2ccc(C#CCC3CCCC3)cc2O[C@@H]1CN(C)C`, the CPE inhibition is -3.23% (inactive).

Regarding `O=C(Nc1ccccc1)N1C[C@H]2[C@@H](c3ccccc31)[C@@H](CO)N2Cc1cocn1`, the CPE inhibition is -3.04% (inactive). The result for `O=C(O)C1CCCCC1C(=O)N1CCN(S(=O)(=O)c2ccc(F)cc2)CC1` (centres undefined) reads 70.6% (active). In the case of `CC(=O)N1C[C@@H]2[C@H](c3ccccc31)[C@H](CO)N2C(=O)Nc1ccc(F)cc1` it was -5.97% (inactive); in that of `N#C[C@H]1[C@H](c2ccccc2)[C@@H](CO)N1C(=O)c1cccnc1`, -0.249% (inactive); in that of `O=C(NC(=S)Nc1ccc(S(=O)(=O)Nc2ncccn2)cc1)c1cccc(Br)c1`, -1.82% (inactive). In the case of `CO[C@@H]1CN(C)C(=O)c2ccc(NC(=O)Nc3ccccc3)cc2OC[C@@H](C)N(C(=O)Nc2c(C)noc2C)C[C@@H]1C` it was -2.63% (inactive).

As to `CCC(=O)N(C)C[C@@H]1Oc2cc(C#CCOC)ccc2S(=O)(=O)N([C@H](C)CO)C[C@H]1C`, the CPE inhibition is -10.5% (inactive). For `CCC(=O)N(C)C[C@@H]1Oc2cc(C#C[C@H](C)O)ccc2S(=O)(=O)N([C@@H](C)CO)C[C@H]1C`, the CPE inhibition was -5.73% (inactive). In the case of `O=C(NC[C@@H]1[C@H](c2ccccc2)[C@H](CO)N1CC1CCCC1)c1cccnc1` it was 54.5% (active).

For the molecule `CC(Oc1cccc(Cl)c1)C(=O)Nc1ccc(S(=O)(=O)Nc2ncccn2)cc1` (centres undefined), the CPE inhibition is 2.3% (inactive). In the case of `CC(=O)N1[C@H](CO)[C@@H](c2ccccc2)[C@@H]1CN(CC(C)C)C(=O)c1ccccn1`, the CPE inhibition is -9.41% (inactive).

Take `COc1ccccc1S(=O)(=O)N[C@H]1CC[C@@H](CC(=O)NCc2cc(F)cc(F)c2)O[C@H]1CO`: the CPE inhibition is -1.83% (inactive).

As for `COc1ccc2c3c([nH]c2c1)[C@@H](CO)N(Cc1nccs1)CC31CCN(C(=O)C2CCCC2)CC1`, the CPE inhibition is -11.8% (inactive). In the case of `CC(C)CC(COCc1ccc(Cl)cc1)N1CCN(C(=O)c2ccc(C(F)(F)F)cc2)CCC1=O` (centres undefined) it was 49.9% (active); in that of `COc1ccc(-c2ccc3c(c2)[C@H]2[C@H](CCN2S(=O)(=O)c2ccccc2F)[C@H](CO)N3)cc1`, -28.4% (inactive); in that of `COc1ccccc1S(=O)(=O)N1CC[C@@H]2[C@H](CO)Nc3ccc(-c4ccccc4F)cc3[C@@H]21`, -1.18% (inactive). With `COC(=O)[C@]12CCCCC=C1N(Cc1ccc(Cl)cc1Cl)C(=O)[C@H](CC(=O)NCc1cccc3ccccc13)C2`, the CPE inhibition was -2.75% (inactive). The result for `CCCNC(=O)N1C[C@@H](O)COC[C@@H]2O[C@H](CC(=O)N3CCN(C)CC3)CC[C@H]21` reads 0.94% (inactive); that for `CC(C)NC(=O)N(C)C[C@H]1Oc2ncc(-c3ccccc3F)cc2C(=O)N([C@@H](C)CO)C[C@@H]1C`, -8.68% (inactive); that for `O=C([C@@H]1[C@@H](CO)[C@@H]2Cn3c(ccc(-c4cncnc4)c3=O)[C@@H]2N1C(=O)C1CCC1)N1CCCCC1`, -0.056% (inactive). In the case of `COc1ccc2c3c([nH]c2c1)[C@@H](CO)N(Cc1cc(F)ccc1F)CC31CCN(C(=O)C2CCC2)CC1` it was 8.85% (inactive); in that of `COCC(=O)N1[C@H](C(=O)N2CCN(C)CC2)[C@@H](CO)[C@@H]2Cn3c(ccc(C4=CCCC4)c3=O)[C@@H]21`, -7.88% (inactive). The result for `CO[C@H]1CN(C)C(=O)c2cc(NS(=O)(=O)c3ccccc3)ccc2OC[C@H](C)NC[C@@H]1C` reads 27.3% (active).

As for `Cc1noc(C)c1NC(=O)Nc1ccc2c(c1)C(=O)N([C@H](C)CO)C[C@@H](C)[C@@H](CN(C)Cc1ccccc1)O2`, the CPE inhibition was 33.6% (active). The result for `O=C(C[C@H]1CC[C@H](NC(=O)Nc2ccc(C(F)(F)F)cc2)[C@H](CO)O1)NCCN1CCCC1` reads 1.56% (inactive). The result for `O=C1CC2(CCCCC2)Oc2ccc(OCC(=O)N3CCOCC3)cc21` reads 2.58% (inactive); that for `COc1ccccc1-c1sc2ccccc2c1-c1ccc(Br)nc1`, 24.6% (active). On to `O=C(c1ccc(F)cc1)N1CC(=O)N2[C@H](CO)[C@H](c3ccc(-c4ccccc4F)cc3)[C@@H]2C1`, for which the CPE inhibition was 7.8% (inactive). In the case of `Cc1cccc(-c2ccc([C@@H]3[C@H](CO)N4CCCCN(Cc5ccncc5)C[C@@H]34)cc2)c1`, the CPE inhibition is -6.55% (inactive). With `C[C@@H]1CN([C@@H](C)CO)C(=O)c2cc(NC(=O)Cc3ccccc3)ccc2O[C@@H]1CN(C)CC1CCCCC1`, the CPE inhibition is 2.75% (inactive). In the case of `CCC(=O)N(C)C[C@H]1Oc2cc(C#CCOC)ccc2S(=O)(=O)N([C@H](C)CO)C[C@H]1C` it was 77.3% (active); in that of `CN1C(=O)c2cc(NS(=O)(=O)c3ccccc3F)ccc2OC[C@@H]2O[C@@H](CC(=O)NC3Cc4ccccc4C3)CC[C@@H]21`, 11.5% (inactive).
